# Myeloid diff 2 = compounds promoting myeloid differentiation. ER-HoxA9 myeloid progenitors, lysozyme-GFP differentiation, flow cytometry. 360,000 tested, 1% active. calls only at 10 µM. AID 624256;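 active = normalized GFP-positive differentiation at or above the plate's own cutoff, the solvent-only control mean plus 3 SD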;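 note: cells exposed to compound for four days before flow analysis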
# ABCB6 inh MLPCN = blocks the human ABCB6 transporter. 360,000 tested, 0.19% active. fluorescence ratio to DMSO, % at 10 µM. K562-ABCB6 porphyrin accumulation, flow cytometry, 1 h; active compounds read low. AID 602162;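 active = fluorescence ratio to DMSO below 75%, the collection mean minus 3 SD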;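 note: signal is porphyrin accumulated inside mitochondria; 100% equals median channel fluorescence of DMSO control wells; lower ratio means ABCB6 inhibition with less porphyrin fluorescence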
# Target sequence (Q9NP58 whole entry, looked up): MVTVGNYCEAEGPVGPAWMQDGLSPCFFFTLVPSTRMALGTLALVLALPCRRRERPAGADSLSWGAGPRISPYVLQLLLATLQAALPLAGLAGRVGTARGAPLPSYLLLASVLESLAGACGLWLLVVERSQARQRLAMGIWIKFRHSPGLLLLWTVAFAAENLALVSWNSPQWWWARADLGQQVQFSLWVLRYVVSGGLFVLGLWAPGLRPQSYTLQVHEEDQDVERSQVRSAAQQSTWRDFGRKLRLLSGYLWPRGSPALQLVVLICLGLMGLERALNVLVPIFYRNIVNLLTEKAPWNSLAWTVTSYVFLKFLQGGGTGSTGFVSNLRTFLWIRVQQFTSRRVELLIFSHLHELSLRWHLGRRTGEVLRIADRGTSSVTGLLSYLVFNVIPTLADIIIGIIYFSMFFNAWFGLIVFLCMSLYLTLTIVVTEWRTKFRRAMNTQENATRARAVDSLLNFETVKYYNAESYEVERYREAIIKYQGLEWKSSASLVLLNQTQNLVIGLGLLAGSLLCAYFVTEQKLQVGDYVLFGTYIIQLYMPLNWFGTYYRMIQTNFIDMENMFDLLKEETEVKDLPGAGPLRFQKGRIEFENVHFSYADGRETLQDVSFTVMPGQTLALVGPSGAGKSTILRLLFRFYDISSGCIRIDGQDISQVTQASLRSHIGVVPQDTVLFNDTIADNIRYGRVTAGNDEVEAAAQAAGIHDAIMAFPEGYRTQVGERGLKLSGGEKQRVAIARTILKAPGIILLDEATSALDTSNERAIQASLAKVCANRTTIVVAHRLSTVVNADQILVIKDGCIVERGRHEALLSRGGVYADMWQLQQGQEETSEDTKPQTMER
# Exocytosis inh = lytic granule exocytosis inhibition. TALL-104 LAMP-1 surface exposure, flow cytometry; cells stimulated with thapsigargin and PMA. inhibition, % at 10 µM. 360,000 tested, 0.66% active;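 active = inhibition above about 55%, limit read from the data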
# Myeloid diff CP1 = myeloid differentiation induction; 2,300 tested, 2% active; calls only; ER-HoxA9 myeloid progenitors, GFP/Mac1 double-positive flow; shares compounds with Myeloid diff 2; AID 651706;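 active = share of green or green-and-red cells above 9 and 9% in run 1 or 4 and 3% in run 2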
# GFP autofluor = counter-screen for myeloid differentiation promoters: compound fluorescence; fluorescence response, % (test concentration not listed); shares compounds with Myeloid diff 2; ER-HoxA9 myeloid progenitors, no estrogen, GFP autofluorescence flow cytometry; vehicle wells 0%, positive control 100%; 2,300 tested, 7.4% active;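 active = over 5% cells positive for green fluorescent reporter, or over 2% positive for both it and APC stain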;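 note: range taken on the double positive population between DMSO and positive control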
# Starred values were filed as active, the others as inactive; i = inactive; u = inconclusive; x = no result shown; + = active, no number. Sampled rows, rich in hits. Any-hit rate of the full collection: about 1.8%.
SMILES,Myeloid diff 2,ABCB6 inh MLPCN,Exocytosis inh,Myeloid diff CP1,GFP autofluor
COc1cc(C2(C)SCCCS2)cc(OC)c1OC,i,95,-8,x,x
COc1ccc(-c2cc(NC=O)c3ncc(-c4cnn(C)c4)n3c2)cc1,i,103,-3,x,x
COC(=O)[C@@H](NC(=O)N1CCN(c2cccc(C(F)(F)F)c2)CC1)C(C)C,i,95,-3,x,x
O=C(CN1C(=O)C2CCCCC2C1=O)N1CCN(c2ccc(F)cc2)CC1 (stereo unspecified),+,99,1,i,0
COc1ccccc1CCn1cnc(-c2ccc(OC)c(OC)c2)c1C(C)C,i,96,9,i,0
C=CCNC(=O)c1ccccc1NC(=O)c1ccccc1N(C)S(C)(=O)=O,i,99,0,x,x
c1ccc(-c2csc3ncnc(NCCCN4CCOCC4)c23)cc1,i,103,-3,x,x
CCOc1ccc(C(=O)NCC(=O)OCc2c(F)cccc2Cl)cc1,i,102,1,x,x
COCCCn1cc(C(=O)c2cc(OC)ccc2OCC(=O)Nc2cc(C)on2)cc(C#N)c1=O,i,96,-1,x,x
O=C1CCC(C(=O)N2CCN(c3ccccc3)CC2)CN1Cc1ccc(Cl)cc1 (stereo unspecified),i,101,0,x,x
CCOC(=O)C1(C)CCN1C(=O)c1cc(OC)ccc1Br (stereo unspecified),i,102,1,x,x
Cc1[nH]nc(-c2cccnc2)c1N=NN(C)C,x,91,2,x,x
FC(F)C(F)(F)Oc1cccc(Nc2nccn3c(-c4ccc5ccccc5c4)cnc23)c1,i,95,31,x,x
CCN1C(N(C)C)=NC[C@@H]1Cc1ccccc1,i,102,4,x,x
O=C(CCCN1CCN(c2ccccc2)CC1)c1ccc(F)cc1,i,101,0,x,x
N=c1sccn1CC(=O)Nc1ccccc1Sc1ccccc1,x,97,0,x,x
COc1cccc(N2C(=NC(=O)C3CCCO3)SC3CS(=O)(=O)CC32)c1 (stereo unspecified),i,98,-3,x,x
O=C(Nc1ccc(N2CCCC2)c(Cl)c1)c1ccco1,i,112,-3,x,x
COc1ccc(COc2ccccc2C(=O)Nc2ccccn2)cc1[N+](=O)[O-],i,102,1,x,x
O=C(OCC(=O)N1CCN(c2ccccc2)CC1)c1ccccn1,i,100,0,x,x
COc1ccc(-c2sc3cc(OC)c(OC)cc3c2-c2ccc(O)cc2)cc1,i,100,31,i,0
CCOc1ccc(OCc2ccc(C(=O)N/N=C(\C)c3ccccn3)cc2)cc1,u,96,-1,x,x
Cc1ccc(N(CC(=O)NC2CCCC2)C(=O)CCC(=O)Nc2nccs2)c(C)c1,i,97,-2,x,x
Cc1ccc(C)c(S(=O)(=O)N2CCN(C(=O)CCC(=O)c3cc(C)sc3C)CC2)c1,+,96,-9,i,0
O=C(c1ccc(Cl)c(S(=O)(=O)NCc2cccnc2)c1)N1CCCC1,i,98,4,x,x
SMILES,Myeloid diff 2,ABCB6 inh MLPCN,Exocytosis inh,Myeloid diff CP1,GFP autofluor
Cc1cccc(/C(N)=N/OC(=O)c2cccc3ccccc23)c1,i,91,-3,x,x
O=C(NCc1ccccc1)C(c1ccc(C(F)(F)F)cc1)N1CCN(CCN2CCOCC2)CC1 (stereo unspecified),i,x,12,i,0
S=c1[nH]nc(C2CCCCC2)n1/N=C/C=C/c1ccccc1,i,100,4,x,x
CC1(C)Cn2c(nnc2-c2cccc(O)c2)S1,+,105,0,i,0
Cc1cccc(N2C(=O)/C(=C/c3cccnc3)SC2=S)c1,i,97,6,x,x
O=C(Cn1cnc2ccccc21)OCC(=O)N1CCCCC1,i,102,16,x,x
Cc1ccc(NC(=O)c2ccc([N+](=O)[O-])s2)cc1S(=O)(=O)N1CCOCC1,+,94,6,i,0
COc1ccc(Cc2nnc(NC(=O)C3CCCO3)s2)cc1OC (stereo unspecified),+,101,3,i,0
O=C(Nc1ccc2c(c1)OCCO2)C(c1ccc(C(F)(F)F)cc1)n1c(=O)c(-c2cc3ccccc3[nH]2)nc2ccccc21 (stereo unspecified),i,x,18,x,x
c1ccc(COCCCn2cc(-c3ccccc3)nn2)cc1,+,107,1,i,0
O=C(Cc1cccc(NC(=O)C2CCN(C(=O)C3CCC3)CC2)c1)Nc1cccc(C(=O)N2CCOCC2)c1,i,106,-1,x,x
CSc1nc(Oc2ccc3ccccc3c2)c2sccc2n1,+,95,1,i,0
O=C(O)C1OCC2(CO1)COC(C(=O)O)OC2 (stereo unspecified),i,102,0,x,x
O=C(Cn1ccc(NC(=O)OCc2ccccc2)nc1=O)NCc1ccc2c(c1)OCO2,i,98,-3,x,x
CC(=O)NNC(=O)c1[nH]c2ccc(Br)cc2c1-c1ccccc1,i,100,-8,x,x
COc1ccc(F)cc1S(=O)(=O)Nc1cc2c3c(c1)CCN3C(=O)CC2,i,100,1,x,x
CC(C)C(=O)Nc1ccc(Cl)cc1-c1nc2ccccc2[nH]c1=O,i,105,-2,x,x
C/C(CC(=O)Nc1ccc2c(c1)OCCO2)=N\NC(=O)COc1ccccc1C,i,95,-2,x,x
CCN(CC)CCNC(=O)c1ccc(NC(=O)/C=C/c2ccc3ccccc3n2)cc1,+,111,-1,i,0
CN(CC(=O)Nc1ccc(F)c(F)c1F)C(=O)CN1C(=O)C2CCCCC2C1=O (stereo unspecified),i,99,19,x,x
CC(=O)c1c(C)[nH]c(-c2ccccc2)nc1=S,i,102,-23,i,1
O=C1CCC(c2ccc3ccccc3c2)O1 (stereo unspecified),i,99,-9,i,2
O=C(NCC(=O)N(c1cccnc1)C(C(=O)NC1CCCC1)c1cccs1)c1ccco1 (stereo unspecified),i,102,16,i,67*
C=CCn1c(SCC(N)=O)nc2scc(-c3ccc(C)o3)c2c1=O,i,101,-8,x,x
CN(C(=O)c1cccc(NC(=O)Cc2ccc(NC(=O)C3CCN(C(=O)CCc4ccccc4)CC3)cc2)c1)C1CCC1,i,98,0,x,x
SMILES,Myeloid diff 2,ABCB6 inh MLPCN,Exocytosis inh,Myeloid diff CP1,GFP autofluor
COc1cccc(CNS(=O)(=O)c2ccc3c(c2)C(C)(C)C(=O)N3C)c1,i,94,5,x,x
Cc1cc(/C=C2\SC(=S)N(C)C2=O)c(C)n1-c1ccc(O)cc1,i,156,9,x,x
O=C(CNC(=O)c1ccccc1F)N/N=C/c1ccc2c(c1)OCO2,i,91,2,x,x
CC1CC(C)CN(C(=O)COC(=O)c2cccc(S(=O)(=O)N(C)c3ccccc3)c2)C1 (stereo unspecified),i,96,4,x,x
CC(C)COC(=O)C(C#N)c1nc2ccccc2nc1N1CCN(Cc2ccc3c(c2)OCO3)CC1 (stereo unspecified),i,89,2,x,x
CCCCCCn1c(COc2ccccc2F)nnc1SCC(=O)NC1CCS(=O)(=O)C1 (stereo unspecified),i,101,-4,x,x
CCC(Oc1nc2ccccc2nc1-c1ccccc1NC(C)=O)C(=O)c1ccccc1 (stereo unspecified),+,94,-4,i,0
COc1ccc2c(c1)[C@H]1[C@H](CO2)[C@H](c2ccccc2)[C@]2(C)C(=O)Nc3ccc(C)cc3C(=O)N12,i,98,31,x,x

# From PubChem BioAssay
